Screening results from PubChem BioAssay.
A selection: hits, their analogues and other compounds. The true share with any hit is near 3.2%.
USP1 inh: inhibitors of human USP1/UAF1 deubiquitinase; hit rate 0.23% among 390,000; O94782; Potency, µM (top dose mostly 57.1 µM), for the others: at the top dose activity change, negative = inhibition, most hits filed as inhibitors; recombinant USP1/UAF1, Ub-Rhodamine cleavage fluorescence; AID 743255; further: potency means the concentration at half of the fitted maximal effect; nearly all actives have a fitted effect of over 60% in size
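High-throughput fluorogenic screen: 1nM USP1/UAF1 complex, Ub-Rho substrate 150nM final, 50mM HEPES pH 7.8 with 0.5mM EDTA, 0.1 mg/ml BSA, 1mM TCEP and 0.01% Tween-20.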
PLK1 PBD block: blocks phosphopeptide binding to human PLK1 polo-box domain | Plk1 PBD binding of FITC phosphopeptide, fluorescence polarization | Potency, µM, inactives show max response, negative = inhibition, actives largely listed as inhibitors | hit rate 2.8% among 360,000; further: potency means the concentration at half of the fitted maximal effect; series mostly up to about 57 µM; nearly all actives have a fitted effect of over 65% in size
FBPA coupling cs: coupling enzyme interference in Giardia aldolase counter-screen; coupling enzyme system counterscreen, AmpLite Red fluorescence; activity change, negative = inhibition, % at 58.2 µM, hits read low; hit rate 0.67% among 290,000; AID 2472; in the data active means activity change below about -30%
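Coupling enzymes only (glyceraldehyde-3-phosphate) + compound, at 57.5 uM final, 10 min RT; add substrate/coupling/AmpLite Red mix, 20 min RT; fluorescence ex 525/em 598 nm. Actives flag coupling-system interference.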
USP2a block: inhibitors of human ubiquitin-specific protease USP2a | hit rate 0.01% among 330,000 | AID 463254 | USP2 core, Ub-CHOP2 coupled fluorogenic reporter, 485/531 | O75604 | Potency, µM (series often up to 38.3 µM), for the others: at the top dose activity change, negative = inhibition, actives largely listed as inhibitors;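 further: potency means the concentration at half of the fitted maximal effect; plate controls were DMSO wells for no effect and full inhibition by NEM control for full effect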
Target sequence (O75604 whole entry, looked up): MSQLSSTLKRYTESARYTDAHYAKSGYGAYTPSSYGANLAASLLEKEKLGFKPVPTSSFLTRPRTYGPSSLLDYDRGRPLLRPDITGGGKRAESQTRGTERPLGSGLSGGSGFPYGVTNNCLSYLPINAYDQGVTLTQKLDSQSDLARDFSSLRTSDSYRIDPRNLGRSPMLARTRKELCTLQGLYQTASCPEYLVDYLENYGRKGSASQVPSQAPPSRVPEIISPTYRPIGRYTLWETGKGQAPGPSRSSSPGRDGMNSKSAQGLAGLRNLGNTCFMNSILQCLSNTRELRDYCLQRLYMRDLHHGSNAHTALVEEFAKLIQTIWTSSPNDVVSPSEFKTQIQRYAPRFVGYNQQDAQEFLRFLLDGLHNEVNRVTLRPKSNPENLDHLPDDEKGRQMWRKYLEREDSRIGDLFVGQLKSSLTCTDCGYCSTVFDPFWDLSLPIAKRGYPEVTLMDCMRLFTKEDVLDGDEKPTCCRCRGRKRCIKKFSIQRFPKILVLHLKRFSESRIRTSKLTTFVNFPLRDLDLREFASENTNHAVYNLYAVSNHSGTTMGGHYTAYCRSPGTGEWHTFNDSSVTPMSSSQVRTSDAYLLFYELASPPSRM
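Deubiquitinase activity read as fluorescence (485/531 nm) after Ub-CHOP2 cleavage activates the enterokinase reporter on its substrate; USP2 core 10nM, Ub-CHOP2 and substrate 25nM each, 30min compound preincubation then 60min RT; data normalized to NEM, curves fitted.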
GALK inh: galactokinase (human) inhibition. P51570. Purified GALK, Kinase-Glo residual ATP luminescence. Potency, µM (highest dose often 57.5 µM), without a hit: at the top dose activity change, negative = inhibition, hits mostly inhibitors. hit rate 0.007% among 270,000; further: potency means the concentration at half of the fitted maximal effect
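The enzyme phosphorylates galactose (100 uM) using ATP (35 uM); inhibition is detected as higher residual ATP, quantified by bioluminescence after 1 h reaction at room temperature, pH 8.0.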
VDR inh: vitamin D3 receptor (human) inhibition; P11473; VDR-SRC2-3 peptide fluorescence polarization, 2 h; Potency, µM, for the others: max response, negative = inhibition, actives largely listed as inhibitors; hit rate 0.93% among 400,000; AID 504847; further: potency means the concentration at half of the fitted maximal effect
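Inhibition of the VDR/SRC2-3 peptide interaction is quantified by fluorescence polarization. Compounds (23 nl, pintool) incubate with the reagents for 2 hours at ambient room temperature.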
Numbers without * were called inactive; ? = inconclusive; · = no result given; ! = not active in a repeat. Unless noted, the call rests on the fitted dose curve; in most records, active means well fitted curve in the direction sought with a large enough effect; inconclusive means small, poorly fitted or top-dose-only effect, or another doubt; inactive means no such curve, though single readings can be large; an effect the other way counts as inactive or inconclusive. Unless noted, on the % scale 0 is the no-effect control and ±100 the full control effect.

SMILES | USP1 inh | PLK1 PBD block | FBPA coupling cs | USP2a block | GALK inh | VDR inh
CCCCN=Cc1sc2ccc(OCC)cc2c1O | -20% | 27µM* | 0 | -5% | 0% | ?
COc1cc(/C=C/C(=O)NC2CCCCC2)cc(OC)c1OC | -9% | 27µM* | 1 | 2% | 0% | ?
CCN(CC)CCCNC(=O)c1cn(CC)c2ccc(S(=O)(=O)N3CCc4ccccc4C3)cc2c1=O | -18% | 3% | 1 | 0% | 1% | 1%
OCC1(CCc2ccccc2)CCCN(CCCC(F)(F)F)C1 (stereo unspecified) | 3% | -7% | -2 | -2% | -2% | 19%
CN(C)c1ccc(C=c2c3cc([N+](=O)[O-])ccc3n3c2cc(-c2ccccc2)[n+]3C)cc1 | ? | 2.7µM* | · | · | · | ?
COc1cccc(CNS(=O)(=O)c2c(C(=O)N3CCCCC3)c(C)n(C)c2C)c1 | -16% | -8% | 0 | 1% | 1% | -10%
COc1ccc2c(c1OC)C(=O)OC2Nc1nc(-c2ccc(-c3ccccc3)cc2)cs1 (stereo unspecified) | -18% | 27µM* | 16 | -5% | -3% | -30%
CC(=O)Nc1ccc(S(=O)(=O)Nc2nnc(C3CCCCC3)s2)cc1 | -21% | 24µM* | 13 | -1% | 0% | -15%
CCSc1nc2c(c(=O)[nH]c(=O)n2C)n1CC(O)COc1ccccc1 (stereo unspecified) | -8% | 5% | -5 | 2% | -1% | -14%
CN(C)c1ccc(-c2cncnc2-n2ccnc2)cc1 | · | · | -6 | · | · | 45µM*
Cc1cc(C)cc(NC(=O)Nc2c[nH]c(=O)[nH]c2=O)c1 | -24% | · | · | · | · | -3%
Cc1cc2cc(CCNS(C)(=O)=O)c(=O)[nH]c2cc1C | -4% | -1% | -1 | 0% | -2% | -7%
CC(=O)NC1C(=O)N(Cc2ccccc2)c2ccc(Br)cc21 (stereo unspecified) | -13% | 27µM* | 0 | 0% | -1% | ?
Cc1ccc(Cn2ccc(=O)c(Cc3c(Cl)cccc3Cl)c2C)cc1 | -9% | -11% | 4 | 2% | 2% | -5%
Cc1cccc(NC(=S)Nn2cnnc2)c1C | -9% | ? | 0 | 6% | 5% | ?
Cc1ccc(C(C2C(=O)CC(C)(C)CC2=O)C2C(=O)CC(C)(C)CC2=O)s1 | -9% | 2.7µM* | 0 | 2% | -1% | 40µM*
O=C(Nc1cc(-c2nc3ncccc3o2)ccc1Cl)c1ccc2c(c1)OCO2 | -9% | -6% | · | 0% | · | -21%
O=C(Nc1cccc(C(=O)O)c1)/C(=C\c1ccc2c(c1)OCO2)NC(=O)c1ccc(Br)o1 | ? | ? | 2 | 6% | -4% | 22%
CN(C)C(=C(C#N)C#N)N1CCN(c2ccc(Cl)cc2)CC1 | -6% | 30µM* | 3 | 4% | 4% | -7%
C/C(CC(=O)Nc1cccc2c1CCCC2)=N\NC(=O)c1ccccc1N | -2% | -6% | 5 | 0% | 3% | -1%
N#CC(C#N)=C(N)/C(C#N)=C/c1cc(O)c(O)c(O)c1 | -26% | 46% | · | 2% | · | 40µM*!
COc1cccc(-c2nccc(N(C)Cc3ccco3)n2)c1 | · | · | 0 | · | · | 35µM*
CCOC(=O)c1c(SCCN2CCCC2)n(-c2ccccc2)c(=S)n(-c2ccccc2)c1=O | -2% | -27% | · | · | · | 71µM*
Cn1c(=O)[nH]c(=O)c2c1nc(N1CCNCC1)n2Cc1ccccc1 | -8% | -3% | -1 | 1% | 0% | -26%
Cc1ccnc(NS(=O)(=O)c2ccc(NC(=O)C3COc4ccccc4O3)cc2)n1 (stereo unspecified) | -20% | 7.5µM* | 5 | 9% | -3% | ?
SMILES | USP1 inh | PLK1 PBD block | FBPA coupling cs | USP2a block | GALK inh | VDR inh
COc1ccc(C2C(C(=O)N3CCCC3)c3cc(OC)c(OC)cc3C(=O)N2C)cc1OC (stereo unspecified) | -5% | -20% | 3 | -1% | 1% | 3%
COC(=O)c1cc2occc2n1Cc1nc(-c2ccc(Cl)cc2)oc1C | -34% | 30µM* | 0 | 2% | · | ?
O=S(=O)(c1cccs1)N1CCN(S(=O)(=O)c2cccs2)CC1 | -17% | -4% | 1 | 3% | -3% | -12%
S=c1[nH]nc(COc2ccccc2)n1/N=C/c1cccc(Cl)c1Cl | -8% | ? | -1 | -9% | 5% | -4%
CCCS(=O)(=O)N1CC(=O)N(c2ccc(C)cc2C)C(C)(C(=O)NC2CCCCCC2)C1 (stereo unspecified) | 0% | · | · | · | · | 19%
COc1cc(C(=O)N/N=C(\C)Cn2nc([N+](=O)[O-])cc2C)ccc1O | -4% | -6% | -1 | 1% | -2% | -23%
O=[N+]([O-])c1ccc(SCCc2ccccn2)cc1 | 4% | 17µM* | 0 | 2% | 1% | -11%
Cc1cccc(OCc2nnc(N)s2)c1 | -14% | 27µM* | 1 | 7% | -3% | ?
CC1CCN(c2nc3c(-c4cccc(Br)c4)nnn3c3ccccc23)CC1 | -18% | · | · | · | · | 7%
COc1ccc(C(C)n2c(C)c3c(C)nnc(C)c3c2C)cc1 (stereo unspecified) | ? | -20% | -18 | -2% | 2% | -7%
COCC(=O)Nc1ccc(N2CCOCC2)c(S(=O)(=O)Nc2ccccc2OC)c1 | -2% | 11µM* | · | 3% | · | ?
CN1CCN(C2=C(Cl)C(=O)C(c3cnc(N4CCCCC4)s3)=C(Cl)C2=O)CC1 | ? | 3.8µM* | -3 | 0% | -1% | 50µM*
O=C(c1cnccn1)N1CCC2(CCCN(c3cccc(-c4ccccc4)c3)C2)CC1 | · | · | 1 | · | · | 35µM*
Clc1ccccc1C1CC(c2ccccc2)=Nc2ccccc2N1 (stereo unspecified) | 50µM* | 5% | 1 | 2% | -2% | 17%
CC1=C(C)CS(=O)N(c2ccc(S(N)(=O)=O)cc2)C1 (stereo unspecified) | -10% | 1.5µM* | -1 | 0% | -2% | 7.9µM*
c1ccc(Cc2nn3c(Cn4nnc5ccccc54)nnc3s2)cc1 | -17% | 8.4µM* | 0 | -1% | 0% | 89µM*
CCN(C(=O)COC(=O)c1ccc2[nH]c(C)c(C)c2c1)c1c(N)n(Cc2ccccc2)c(=O)[nH]c1=O | -10% | -1% | · | · | · | -8%
CN(C)c1ncc2nc(CCc3ccccc3)c(=O)n(C[C@H]3CCCO3)c2n1 | · | · | -3 | · | · | ?
CCOC(=O)C1=C(CC)Nc2ccccc2N=C1NC(=O)c1ccc(S(=O)(=O)N(C)C)cc1 | -4% | 2.7µM* | -2 | 6% | -6% | -13%
O=C(O)c1ccc(Sc2nnc3ccccn23)c([N+](=O)[O-])c1 | 0% | -13% | 10 | 0% | 1% | -12%
